Assay results reported in PubChem BioAssay (Tox21).
Inconclusive results are not listed. The source made the active and inactive calls. Unless noted, calls follow the shape of the dose curve; as a rule, active = well fitted curve in the direction sought with a large enough effect in the repeat runs; inconclusive = weak or mixed curves; inactive = no such curve, though single readings can be large; an effect the other way counts as inactive or inconclusive.

Legend:
[1] = molecular target: Thyrotropin-releasing hormone receptor (Homo sapiens) (UniProt P34981); assay: qHTS assay to identify small molecule agonists of the thyrotropin-releasing hormone receptor (TRHR) signaling pathway (AID 1346891; calls by dose curve;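 also: HEK293 cells expressing TRHR with calcium dye readout; series mostly up to about 58 µM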)
Method in brief: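 Cells: TRHR-Hek293, seeded and incubated 18 h. Dye loading: 2 h at 37 °C. Compound added from DMSO stock by pin tool. Read-out: kinetic calcium fluorescence over 3 min.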

[2] = Caspase-3/7 induction in HepG2 cells by small molecules, qHTS assay (AID 1346978); also: nearly all actives have a fitted effect of over 15% in size; also: potency is read from the fitted curve at half-maximal effect
Method in brief: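 Wild-type HepG2 cells, 2,000/well, settled 5 hr at 37 C and 5% CO2, then compound-treated for 17 hr; caspase-3/7 activity read by luminescent Caspase-Glo 3/7 after 30 min at room temperature.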

[3] = Caspase-3/7 induction in CHO-K1 cells by small molecules, qHTS cell viability counter screen (AID 1346979); also: nearly all actives have a fitted effect of over 35% in size; also: potency is read from the fitted curve at half-maximal effect
Method in brief: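 Cytotoxicity counter screen run in parallel with the caspase-3/7 assay: CHO-K1 cells, 16hr compound treatment at 37C, then CellTiter-Fluor for 1hr before fluorescence reading.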

[4] = Caspase-3/7 induction in CHO-K1 cells by small molecules, qHTS assay (AID 1346980); also: nearly all actives have a fitted effect of over 15% in size; also: potency is read from the fitted curve at half-maximal effect
Method in brief: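 Wild-type CHO-K1 cells exposed to compounds for 17hr at 37 C, 5% CO2. Caspase-3/7 activity then measured by Caspase-Glo 3/7 luminescence after 30min at room temperature.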

[5] = Caspase-3/7 induction in HepG2 cells by small molecules, qHTS cell viability counter screen (AID 1346981); also: nearly all actives have a fitted effect of over 30% in size; also: potency is read from the fitted curve at half-maximal effect
Method in brief: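 Viability determined by CellTiter-Fluor fluorescence in HepG2 wells also used for the luminescent Caspase-Glo 3/7 read. Compounds were present for 16 hr at 37 C, 5% CO2 before reagent addition.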

[6] = Human pregnane X receptor (PXR) small molecule agonists, qHTS cell viability counter screen (AID 1346977); also: nearly all actives have a fitted effect of over 50% in size; also: potency is read from the fitted curve at half-maximal effect
Method in brief: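 Cytotoxicity counter screen run in the same wells as the PXR luciferase assay, using PXR-Luc HepG2 cells in charcoal-stripped serum medium. Viability: CellTiter-Fluor fluorescence after 24hr compound treatment.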

[7] = molecular target: Nuclear receptor subfamily 1 group I member 2 (Homo sapiens) (UniProt O75469); assay: Human pregnane X receptor (PXR) small molecule agonists, qHTS assay (AID 1346982); also: nearly all actives have a fitted effect of over 35% in size; also: potency is read from the fitted curve at half-maximal effect
Method in brief: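 Compound-induced hPXR transactivation of a CYP3A4 luciferase reporter was scored in HepG2 PXR-Luc cells over 24 hr at 37 C, 5% CO2, by luminescence.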

[8] = molecular target: Nuclear receptor subfamily 1 group I member 2 (Rattus norvegicus) (UniProt Q9R1A7); assay: Rat pregnane X receptor (rPXR) activation by small molecules, qHTS assay (AID 1346983); settings: rPXR luciferase reporter cells, One-Glo luminescence, 24 h; max activation: active compounds read high; also: nearly all actives have a fitted effect of over 20% in size; also: potency is read from the fitted curve at half-maximal effect
Method in brief: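 Cell-based rPXR activation assay: rPXR cells, 2,000 per well, rested 5hr at 37 C, then exposed to compounds in DMSO for 24 hr at 37 C. Luciferase activity read by One-Glo luminescence after 30 min at room temperature.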

[9] = molecular target: Nuclear receptor subfamily 1 group I member 2 (Homo sapiens) (UniProt O75469); assay: Human pregnane X receptor (PXR) activation by small molecules, qHTS assay (AID 1346985); also: nearly all actives have a fitted effect of over 40% in size; also: potency is read from the fitted curve at half-maximal effect
Method in brief: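 DPX-2 cells (HepG2 co-transfected with a PXR response element and a CYP3A4-promoter luciferase construct) were seeded at 2,000 per well, rested 5 hr at 37C, then exposed to DMSO-dissolved compounds for 24 hr. Activation was read as luciferase luminescence.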

[10] = molecular target: Nuclear receptor subfamily 1 group I member 2 (Homo sapiens) (UniProt O75469); assay: CYP3A4 induction through human pregnane X receptor (PXR) by small molecules, qHTS assay (AID 1346984); also: nearly all actives have a fitted effect of over 40% in size
Method in brief: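 Readings come from a luciferase reporter: DPX-2 cells, which are HepG2 cotransfected with PXR and a CYP3A4-promoter construct, were exposed to test compounds for 24 h at 37C before One-Glo detection.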
% is scaled to controls: 0 for no effect and ±100 for the full control effect.

Sequence of Nuclear receptor subfamily 1 group I member 2 (Homo sapiens) (O75469 whole entry, looked up): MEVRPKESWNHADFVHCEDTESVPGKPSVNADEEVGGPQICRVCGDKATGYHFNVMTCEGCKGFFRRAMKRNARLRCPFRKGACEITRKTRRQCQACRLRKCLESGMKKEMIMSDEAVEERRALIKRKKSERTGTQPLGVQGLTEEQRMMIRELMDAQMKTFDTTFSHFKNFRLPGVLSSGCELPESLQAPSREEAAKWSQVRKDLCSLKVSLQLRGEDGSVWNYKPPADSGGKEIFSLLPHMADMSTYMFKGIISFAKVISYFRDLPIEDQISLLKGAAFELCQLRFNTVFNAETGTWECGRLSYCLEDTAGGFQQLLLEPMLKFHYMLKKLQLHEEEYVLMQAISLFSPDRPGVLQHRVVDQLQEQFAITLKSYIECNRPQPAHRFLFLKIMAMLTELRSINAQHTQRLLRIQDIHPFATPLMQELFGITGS
Sequence of Thyrotropin-releasing hormone receptor (Homo sapiens) (P34981 whole entry, looked up): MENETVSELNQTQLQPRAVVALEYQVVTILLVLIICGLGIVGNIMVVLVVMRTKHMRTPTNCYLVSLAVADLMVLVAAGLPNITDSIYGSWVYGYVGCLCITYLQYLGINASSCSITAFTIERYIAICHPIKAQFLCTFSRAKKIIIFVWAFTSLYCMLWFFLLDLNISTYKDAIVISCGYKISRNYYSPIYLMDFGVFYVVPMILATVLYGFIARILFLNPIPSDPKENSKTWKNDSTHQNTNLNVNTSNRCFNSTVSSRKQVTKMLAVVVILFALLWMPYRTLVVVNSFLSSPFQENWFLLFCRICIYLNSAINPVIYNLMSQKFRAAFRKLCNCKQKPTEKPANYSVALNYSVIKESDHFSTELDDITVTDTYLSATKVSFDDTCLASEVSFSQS
Sequence of Nuclear receptor subfamily 1 group I member 2 (Rattus norvegicus) (Q9R1A7 whole entry, looked up): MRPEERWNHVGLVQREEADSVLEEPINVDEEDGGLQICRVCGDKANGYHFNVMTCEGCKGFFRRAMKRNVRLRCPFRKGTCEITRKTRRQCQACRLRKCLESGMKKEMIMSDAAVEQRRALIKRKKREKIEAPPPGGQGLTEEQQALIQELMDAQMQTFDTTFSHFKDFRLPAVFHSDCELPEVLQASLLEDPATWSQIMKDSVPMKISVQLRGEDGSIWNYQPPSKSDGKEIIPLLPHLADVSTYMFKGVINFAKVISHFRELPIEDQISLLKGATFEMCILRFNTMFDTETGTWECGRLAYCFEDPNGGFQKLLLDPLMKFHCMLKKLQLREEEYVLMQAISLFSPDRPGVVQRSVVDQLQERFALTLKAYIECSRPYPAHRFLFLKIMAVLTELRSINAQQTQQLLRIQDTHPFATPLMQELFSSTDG

Brc1cc(Br)c(Oc2cc(Br)c(Br)cc2Br)cc1Br
inactive: Potency [1] | Potency [2] | Potency [3] | Potency [4] | Potency [5]

CC(C)COCC(CN(Cc1ccccc1)c1ccccc1)N1CCCC1 (configuration not stated)
active: Potency [6] 29.8 µM | Potency [5] 29.8 µM
inactive: Potency [1]

COC(=O)C1=C(C)NC(C)=C(C(=O)O[C@@H]2CCCN(Cc3ccccc3)C2)[C@@H]1c1cccc([N+](=O)[O-])c1
inactive: Potency [1] | Potency [2] | Potency [4]
active: Potency [3] 29.8 µM | Potency [7] 2.11 µM

O=c1[nH]c2ccc(Cl)cc2o1
inactive: Potency [2] | Potency [4] | Potency [5]

Clc1ccc(Nc2nnc(Cc3ccncc3)c3ccccc23)cc1
inactive: Potency [2] | Potency [4] | max activation [8] 1.3%
active: Potency [9] 3.98 µM

COc1ccccc1N1CCN(CC(O)COc2cccc3ccccc23)CC1 (configuration not stated)
inactive: Potency [2] | Potency [4]

CCC(=O)C1CC(C(C)C)CC=C1C (configuration not stated)
inactive: Potency [6] | Potency [2] | Potency [4]
active: Potency [7] 30.6 µM

c1ccc(C[n+]2cccc3ccccc32)cc1
inactive: Potency [6] | Potency [3] | Potency [4] | Potency [5] | Potency [7]

COc1ccccc1NC(=O)c1cc2ccccc2cc1O
active: Potency [7] 24.3 µM
inactive: Potency [2] | Potency [4] | Potency [5]

CCOc1cccc(-n2cc(C(=O)N3CCN(c4cc(C(=O)O)c5ccccc5c4)CC3)nc2-c2ccc(C)cc2)c1
inactive: Potency [5]
active: Potency [3] 58.3 µM | Potency [4] 58.3 µM

Cc1cccc(N(C)C(=S)Oc2ccc3c(c2)CCC3)c1
active: Potency [7] 10.6 µM
inactive: Potency [3] | Potency [4] | Potency [5]

Cc1cscn1
inactive: Potency [5] | Potency [7]

c1ccc2sc(SN(C3CCCCC3)C3CCCCC3)nc2c1
inactive: Potency [6] | Potency [2] | Potency [3] | Potency [5]
active: Potency [7] 17 µM

O=C=Nc1ccc(Cl)c(Cl)c1
inactive: Potency [6] | Potency [2] | Potency [3] | Potency [4] | Potency [5]
active: Potency [7] 26.9 µM

CCC1CO1 (configuration not stated)
inactive: Potency [6] | Potency [3] | Potency [4] | Potency [5]

Cc1[nH]cnc1CN1CCc2c(c3ccccc3n2C)C1=O
inactive: Potency [2] | Potency [3] | Potency [4] | Potency [5] | Potency [7] | max activation [8] 1.25% | Potency [10] | Potency [9]

c1csc(SSc2cccs2)c1
inactive: Potency [2] | Potency [5]
active: Potency [6] 27.3 µM | Potency [3] 34.4 µM

O=[N+]([O-])c1cc(C2CCCCC2)c(O)c([N+](=O)[O-])c1
active: Potency [3] 7.67 µM | Potency [5] 15.3 µM | Potency [7] 8.61 µM
inactive: Potency [2] | Potency [4]

CC(=O)c1cc2ccccc2s1
inactive: Potency [6] | Potency [2] | Potency [4] | Potency [5] | Potency [7]

O=c1c(O)c(-c2ccc(O)cc2)oc2cc(O)cc(O)c12
inactive: Potency [2] | Potency [4]
active: Potency [3] 60.9 µM | Potency [5] 60.9 µM

Cc1cc(C)c(N)cc1C
inactive: Potency [6] | Potency [2] | Potency [4]

O=c1cc(-c2ccccc2)oc2cc(O)cc(O)c12
active: Potency [6] 54.5 µM | Potency [3] 61.1 µM | Potency [5] 54.5 µM | Potency [7] 48.6 µM
inactive: Potency [2]

O=C(O)CCC(=O)C(=O)O
inactive: Potency [3] | Potency [4] | Potency [5] | max activation [8] -0.816% | Potency [9]

COc1ccccc1N1CCN(CCCCNC(=O)c2ccc(-c3ccc(C(C)=O)cc3)cc2)CC1
inactive: Potency [6] | Potency [2] | Potency [3] | Potency [4] | Potency [5] | max activation [8] -3.31% | Potency [10] | Potency [9]

CCCCOc1ccc(OCCCN2CCOCC2)cc1
inactive: Potency [2] | Potency [3] | Potency [4] | Potency [5] | max activation [8] -1.82% | Potency [9]

C[C@@H](CN(C)C)CN1c2ccccc2Sc2ccccc21
inactive: Potency [2] | Potency [4] | Potency [9]

CC1(C)O[C@@H]2C[C@H]3[C@@H]4C[C@H](F)C5=CC(=O)C=C[C@]5(C)[C@H]4[C@@H](O)C[C@]3(C)[C@]2(C(=O)CO)O1
inactive: Potency [6] | Potency [2] | Potency [3] | Potency [4] | Potency [5] | Potency [9]
active: Potency [8] 8.91 µM

Nc1nnc(-c2ccc([N+](=O)[O-])o2)o1
active: Potency [6] 27.3 µM | Potency [3] 54.5 µM | Potency [5] 68.6 µM
inactive: Potency [2] | Potency [7]

O=C1Cc2ccccc2N1c1c(Cl)cccc1Cl
active: Potency [7] 9.69 µM
inactive: Potency [6] | Potency [2] | Potency [4]

CCCCCC#CC(=O)OC
inactive: Potency [6] | Potency [2] | Potency [3] | Potency [4] | Potency [5] | Potency [7]

CCOC(=O)c1ccc(O)c(O)c1
inactive: Potency [6] | Potency [2] | Potency [3] | Potency [4] | Potency [7]

CCOc1ccc(Cc2nccc3cc(OCC)c(OCC)cc23)cc1OCC
active: Potency [6] 26.6 µM | Potency [3] 11.9 µM | Potency [5] 29.8 µM | Potency [7] 3.35 µM
inactive: Potency [2] | Potency [4] | max activation [8] -4.93%

CC(CC1c2ccccc2CCc2ccccc21)CN(C)C (configuration not stated)
inactive: Potency [4]

CC1(CN2CCC(n3c(=O)[nH]c4ccccc43)CC2)OCc2ccccc2-n2cccc21 (configuration not stated)
inactive: Potency [2]
active: Potency [6] 29.8 µM | Potency [3] 29.8 µM | Potency [9] 4.47 µM

CCCCN(CCCC)C(C(N)=O)c1ccc(OC)cc1 (configuration not stated)
inactive: Potency [2] | Potency [3] | Potency [5]

CCOc1ccccc1O[C@H](c1ccccc1)[C@H]1CNCCO1
active: Potency [9] 22.4 µM
inactive: Potency [2] | Potency [3] | Potency [5] | Potency [7] | max activation [8] -0.272%

CC(C)Nc1cccnc1N1CCN(C(=O)c2cc3cc(NS(C)(=O)=O)ccc3[nH]2)CC1
inactive: Potency [6] | Potency [2] | Potency [4] | Potency [5] | Potency [7] | max activation [8] 0.79% | Potency [10] | Potency [9]

COc1cc(Nc2c(C#N)cnc3cc(OCCCN4CCN(C)CC4)c(OC)cc23)c(Cl)cc1Cl
inactive: Potency [4]
active: Potency [2] 11.9 µM | Potency [3] 29.8 µM | Potency [5] 13.3 µM

CCCCC(CC)COP(=O)(O)O (configuration not stated)
inactive: Potency [2] | Potency [3] | Potency [4] | Potency [7]

Cc1cc2c(OCC(CNC(C)(C)C)OC(=O)c3ccccc3)cccc2[nH]1 (configuration not stated)
inactive: Potency [6] | Potency [2] | Potency [3] | Potency [4] | Potency [5] | Potency [7] | max activation [8] -3.65% | Potency [9]

C=CC(=O)[O-].C=CC(=O)[O-].[Zn+2]
inactive: Potency [6] | Potency [3] | Potency [4] | Potency [5] | Potency [7]

CCCCCCCC/C=C\CCCCCCCCCCCC(=O)O
inactive: Potency [6] | Potency [3] | Potency [4] | Potency [5] | Potency [7]

CC(=O)OCC(=O)NCCCOc1cccc(CN2CCCCC2)c1
inactive: Potency [6] | Potency [2] | Potency [4] | max activation [8] -1.53% | Potency [9]
